These results are taken from PubChem BioAssay AID463173 (ICCB-Longwood Screening Facility, Harvard Medical School, 2010).

About 4,300 (8.3%) of roughly 52,000 compounds were called active. This is one part of a sample in which actives are shown more often than they occur. A number with no mark means an inactive call. Rule as the data show it: active = survival mostly below about 52% (no sharp cut-off); inactive = mostly above about 56%.

The subject of this assay is DeltatarO mutant. The assay is described as follows: S. aureus survival, RN4220 and DeltatarO strains – OD600, teichoic acid synthesis inhibitors, primary screen (AID 463173). Conditions: S. aureus RN4220 wild type/DeltatarO growth, OD600, 18 h, active compounds read low, concentration not given here.
Consider `CCOc1ccccc1NC(=O)c1cccn(Cc2ccccc2C)c1=O`, for which the survival was 70%.

As to `CCCCc1nc2ccccc2c(=O)n1-c1cccc(OC)c1`, the survival is 119%.

As to `Cc1cccc(Cn2cccc(C(=O)Nc3nc4ccccc4s3)c2=O)c1`, the survival was 122%.

`CN1CCc2nc3sc4c(=O)[nH]c(=O)[nH]c4c3cc2C1`: the survival was 79%.

On to `CCN1CCN(Cc2nnnn2C(C)(C)C)CC1`, for which the survival is 100%.

Turning to `OC1(c2cccc(F)c2)CC2CCC(C1)N2Cc1nnnn1CCc1ccccc1` (centres undefined), the survival is 85%.

In the case of `CN1C2CCC1CC(OC(=O)C1(c3ccccc3)CCCC1)C2` (centres undefined), the survival was 116%.

On to `Cc1ccc(C(C)C)c(OCC(=O)N2CCN(CCc3ccncc3)CC2)c1`, for which the survival is 42% (active).

As to `CC(c1ccccc1)n1cncc1C(=O)N1CCCC1=O` (centres undefined), the survival is 87%.

Take `CCOc1ccc2nc(NC(=O)c3cccn(Cc4ccccc4Cl)c3=O)sc2c1`: the survival is 87%.

Turning to `Cc1ccccc1-n1nc(C)c2c1NC(=O)CSC2c1ccc(Cl)cc1` (centres undefined), the survival is 21% (active).

In the case of `CCCOc1ccc(C2SCC(=O)Nc3c2c(C)nn3-c2cccc(C)c2)cc1OC` (centres undefined), the survival is 41% (active).

Regarding `Cc1cc(OCC(=O)N2CCN(CCc3ccncc3)CC2)ccc1Cl`, the survival is 49%.

For the molecule `COc1ccc(CN2CCN(C(=O)COc3ccccc3)CC2)c(OC)c1`, the survival was 184%.

As for `O=C(Nc1ccc(Br)cc1C(=O)c1ccccc1)c1ccccc1`, the survival was -1% (active).

`COc1ccc2c(c1OC)C(=O)OC2C1c2cc3c(cc2CCN1C)OCO3` (centres undefined): the survival is 69%.

With `CC1CC(=O)C2CCCCC2N1` (centres undefined), the survival is 84%.

Take `O=C(COc1ccc2ccccc2c1)N1CCN(Cc2ccncc2)CC1`: the survival was 67%.

As for `COc1ccc(/C=C/c2nc3ccccc3c(=O)n2-c2ccc(C)cc2)cc1O`, the survival was 85%.

As to `CN1CCN(Cc2cn3ccccc3n2)CC1`, the survival was 104%.

In the case of `COc1ccc(OC)c(C(c2c(O)c3ccccc3oc2=O)c2c(C)n(C)n(-c3ccccc3)c2=O)c1` (centres undefined), the survival was 56%.

For the molecule `CC(=O)c1ccc(NC(=O)c2sc3nc4c(cc3c2N)N2CCC4CC2)cc1`, the survival is 98%.

For `O=C(Nc1ccc2c(c1)OCCO2)c1cccn(Cc2cccc([N+](=O)[O-])c2)c1=O`, the survival is 94%.

For `COc1ccc(C(C(=O)NC2CCCCC2)N(CCN2CCOCC2)C(=O)Cc2c[nH]c3ccccc23)cc1OC` (centres undefined), the survival is 59%.

For the molecule `Cc1cccc(-n2c(/C=C/c3c[nH]c4ccccc34)nc3ccccc3c2=O)c1`, the survival was 26% (active).

As to `Cc1cccc(OC(C)C(=O)NCC2(N(C)C)CCCCC2)c1C` (centres undefined), the survival was 92%.

Consider `Nc1c(C(=O)Nc2ccc(Cl)cc2)sc2nc3c(cc12)N1CCC3CC1`, for which the survival is 55%.

Take `CCC(C)N1CCN(Cc2cc(OC)c(OC)cc2OC)CC1` (centres undefined): the survival is 108%.

On to `Cc1ccc(Cn2cccc(C(=O)Nc3nc4ccc(C)cc4s3)c2=O)cc1`, for which the survival is 117%.

As to `Cc1ccccc1-c1nc(CN2C(=O)CN=C(c3ccccc3)c3ccccc32)c(C)o1`, the survival is -1% (active).

As to `Cc1c(/C(CC(C)C)=N/O)c2ccccc2n1C`, the survival was 79%.

As to `Cc1ccc(-n2c(/C=C/c3ccc(Br)s3)nc3ccccc3c2=O)cc1C`, the survival is 90%.

On to `O=C(Nc1ccc(Cl)cc1C(=O)c1ccccc1)c1ccccc1Br`, for which the survival was 24% (active).

With `COc1ccc(OCC(=O)N2CCN(CCc3ccncc3)CC2)cc1`, the survival was 82%.

In the case of `Cc1nnc(NC(=O)c2cccn(Cc3ccccc3F)c2=O)s1`, the survival was 94%.

Turning to `Cc1ccc(OCC(=O)N2CCN(Cc3ccc(F)cc3)CC2)cc1`, the survival was 156%.

For `O=c1c2ccccc2nc(/C=C\c2ccc(F)cc2)n1-c1ccccc1F`, the survival was 94%.

In the case of `Cc1ccccc1-n1c(/C=C/c2ccc(O)cc2)nc2ccccc2c1=O`, the survival was 35% (active).

For the molecule `Cc1ccccc1-n1nc(C)c2c1NC(=O)CSC2c1ccccc1C(F)(F)F` (centres undefined), the survival is 39% (active).

With `Cc1ccc(Cn2cccc(C(=O)Nc3cc([N+](=O)[O-])ccc3C)c2=O)cc1`, the survival was 82%.

For `CCOc1ccc(CN2C(=O)c3ccccc3Sc3ccc(C(=O)N4CCC5(CC4)OCCO5)cc32)cc1`, the survival was 74%.

As to `CCOC(=O)C1=C(C)OC(N)=C(C#N)C12C(=O)N1c3c(cccc32)C(C)CC1(C)C` (centres undefined), the survival was 51%.

For the molecule `Cc1c(C(c2ccc(F)cc2)c2c(O)c3ccccc3oc2=O)c(=O)n(-c2ccccc2)n1C` (centres undefined), the survival was 89%.

For `CC1CN2CCC3=C(CCCC3)C2(C)C1` (centres undefined), the survival is 77%.

Consider `CCN(CC)C(=O)c1ccc(NC(=O)CCn2nc(-c3ccc(C)cc3)c3ccccc3c2=O)cc1`, for which the survival is 61%.

On to `Cc1ccc(OCC(=O)N2CCN(CCc3ccncc3)CC2)cc1C`, for which the survival was 53%.

In the case of `Cc1cccc(-n2c(CC3C(=O)Nc4ccc(C)cc43)nc3ccccc3c2=O)c1` (centres undefined), the survival is 34% (active).

With `Cc1ccc(NC(=O)N(Cc2ccc3c(c2)OCO3)C2CCN(Cc3ccccc3)CC2)cc1C`, the survival is 17% (active).

As for `Cc1ccc(OCC(=O)Nc2ccc(Cl)cc2C(=O)c2ccccc2)cc1C`, the survival is 69%.

Take `Cc1cccc(CSc2nc3c(cc2C#N)CN(C)CC3)c1`: the survival was 101%.

Consider `Cc1ccccc1-n1nc(C)c2c1NC(=O)CSC2c1ccc(N(C)C)cc1` (centres undefined), for which the survival was 43% (active).

Consider `CC(C)c1ccc(OCC(=O)N2CCN(CCc3ccncc3)CC2)cc1`, for which the survival is 44% (active).

Take `Nc1c(C(=O)Nc2cccc(Br)c2)sc2nc3c(cc12)N1CCC3CC1`: the survival is 40% (active).

On to `CSc1ccc(C(c2c(O)c3ccccc3oc2=O)c2c(C)n(C)n(-c3ccccc3)c2=O)cc1` (centres undefined), for which the survival was 128%.

Turning to `O=C1NC(=S)NC(=O)C1C1CCCCC1`, the survival was 74%.

Take `COc1cc2[nH]c(=O)n(-c3ccc(C)cc3)c(=O)c2cc1OC`: the survival is 94%.

In the case of `Cc1cccc(-n2c(-c3ccco3)nc3ccccc3c2=O)c1`, the survival is 94%.

On to `CN1CCN(c2csc3ccc(F)cc3c2=O)CC1`, for which the survival was 98%.

As to `O=C1CC(c2cccnc2)Nc2ccc3ccccc3c21` (centres undefined), the survival is 86%.

With `C=CCN1C(=O)CN=C(c2cccs2)c2c1sc1c2CCC1`, the survival is 92%.

For the molecule `CN1C(=O)C(Cc2nc3ccccc3c(=O)n2-c2ccccc2)c2ccccc21` (centres undefined), the survival was 85%.

Consider `CC(N)Cc1cn(Cc2ccccc2)c2ccccc12` (centres undefined), for which the survival was 112%.

On to `Cc1nc2ccccc2c(=O)n1-c1cccc(O)c1`, for which the survival is 96%.

As for `Cc1ccc(Cn2cccc(C(=O)Nc3ccc4c(c3)OCCO4)c2=O)cc1`, the survival was 83%.

For the molecule `O=C1/C(=C\c2cc3c(cc2Cl)OCO3)N2CCC1CC2`, the survival is 87%.

Turning to `COc1ccc(C(c2c(O)c3ccccc3oc2=O)c2c(C)n(C)n(-c3ccccc3)c2=O)cc1` (centres undefined), the survival was 57%.

Take `CN(C)c1ccc(NC(=O)c2sc3nc4c(cc3c2N)N2CCC4CC2)cc1`: the survival is 146%.

As for `CCN(CC)C(=O)c1ccc(NC(=O)c2ccc(-c3nn(C)c(=O)c4ccccc34)cc2)cc1`, the survival is 68%.

Turning to `CCCC1=Nc2cc(C(=O)NCCCN(CC)CC)ccc2Sc2ccccc21`, the survival was 138%.

Regarding `O=C(Nc1ccc(F)c(Cl)c1)N(Cc1ccc2c(c1)OCO2)C1CCN(Cc2ccccc2)CC1`, the survival was 68%.

Consider `COc1ccc(NC(=O)CN2C(=O)C(C)N=C(c3ccccc3)c3ccccc32)cc1OC` (centres undefined), for which the survival was 116%.

On to `CCCCCn1c(=O)c(C(=O)Nc2ccccc2S(N)(=O)=O)c(O)c2ccccc21`, for which the survival was 0% (active).

Take `COc1cccc(C2SCC(=O)Nc3c2c(C)nn3-c2ccc(C)c(Cl)c2)c1OC` (centres undefined): the survival is 55%.

Consider `CC(=O)Nc1c(O)[nH]c(=S)[nH]c1=O`, for which the survival was 103%.

For `COc1cc(/C=C/c2nc3ccccc3c(=O)n2-c2ccc(Br)c(C)c2)ccc1O`, the survival was 71%.

`Cc1ccc(Cn2cccc(C(=O)Nc3ccc4c(c3)OCO4)c2=O)cc1`: the survival is 75%.

For the molecule `OC1(c2ccc(F)cc2)CC2CCC(C1)N2Cc1nnnn1C1CCCCC1` (centres undefined), the survival is 97%.

Turning to `O=c1c2ccccc2nc(/C=C\c2ccccc2F)n1-c1ccc(O)cc1`, the survival is 67%.

With `C=C1N2CCC(CC2)C1(O)c1ccc(C)cc1` (centres undefined), the survival is 44% (active).

Regarding `CN1CCc2cc3c(c4c2C1Cc1ccccc1-4)OCO3` (centres undefined), the survival was 12% (active).

For `CCOc1ccc2nc(NC(=O)c3cccn(Cc4ccccc4)c3=O)sc2c1`, the survival was 94%.

For the molecule `CC(C)Cc1nc2cccnc2n1C1CCNCC1`, the survival was 120%.

Consider `CC(=O)OC1(c2ccccc2)CCN(C)C2CCCCC21` (centres undefined), for which the survival is 91%.

For the molecule `Cc1ccc(NC(=O)N(Cc2ccc3c(c2)OCO3)C2CCN(Cc3ccccc3)CC2)cc1F`, the survival is 87%.

For `O=C(COc1ccccc1)N1CCN(CC(O)COc2ccccc2)CC1` (centres undefined), the survival was 68%.

On to `N#Cc1cc2c(nc1SCC(=O)Nc1cccc(F)c1)C1CCN2CC1`, for which the survival was -4% (active).

With `Cc1ccc(-n2c(/C=C/c3ccccc3)nc3ccccc3c2=O)cc1Cl`, the survival is 68%.

As for `Cc1ccc(C(C)(C)C)c(OCC(=O)Nc2ccc(Cl)cc2C(=O)c2ccccc2)c1`, the survival is 66%.

On to `Cc1ccc(-n2c(/C=C/c3cccc4ccccc34)nc3ccccc3c2=O)cc1`, for which the survival was 77%.

As for `O=C(Nc1ccc(Br)cc1C(=O)c1ccccc1Cl)c1ccccc1F`, the survival is 52%.

Regarding `Cc1cc(OCC(=O)N2CCN(CCc3ccncc3)CC2)cc(C)c1Cl`, the survival is 57% (active).

Regarding `CCNCC1(c2ccc(OC)c(OC)c2)CCCC1`, the survival was 94%.

In the case of `COc1ccc(-c2nc(CN3C(=O)CN=C(c4ccccc4)c4ccccc43)c(C)o2)cc1`, the survival is 84%.

Consider `N#Cc1cc2c(nc1SCC(=O)Nc1cccc(C(F)(F)F)c1)C1CCN2CC1`, for which the survival is 4% (active).

With `Cn1cc(/C=C/c2nc3ccccc3c(=O)n2-c2ccccc2)c2ccccc21`, the survival was 77%.

Take `O=C1NC(=O)C(=Cc2ccc(N3CCOCC3)cc2)C(=O)N1`: the survival was 80%.

`CCOC(=O)CC1=C(C(=O)OCC)C2(C(=O)N(C)c3ccccc32)C(C#N)=C(N)O1` (centres undefined): the survival is 0% (active).

Take `COc1cccc(NC(=O)Cn2cc(C(=O)c3ccccc3)c3ccccc32)c1`: the survival was 47%.

For `Cc1c(C(c2ccc(O)cc2)c2c(O)c3ccccc3oc2=O)c(=O)n(-c2ccccc2)n1C` (centres undefined), the survival was 47% (active).
